# Experimental data published in PubChem BioAssay AID651871 (Sanford-Burnham Center for Chemical Genomics, 2012).
# Where “and” joins values, the source holds several entries; their conditions need not be identical. Equal entries are not always repeated.
# Test system: H9c2
# Experiment: cardiomyocyte survival under oxidative or metabolic stress – cell-based, panel, H9c2 and HL-1, ATP luminescence, set 2, SAR follow-up (AID 651871);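 further: cells exposed to stressor for 2 h before ATP readout; reference of the scale not given here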
# Conditions: H9c2/HL-1 cardiomyocytes, 2-deoxyglucose stress, with 2-deoxyglucose; run 7, at 79 µM (top of the series)
row,Compound,activity (protection/inhibition)
1,CCOC(=O)c1cccc(NC(=O)CNC(=O)c2cc(-c3cc(OC)c(OC)c(OC)c3)nc3ccccc23)c1,77%
2,COc1ccc2nc(-c3cc(OC)c(OC)c(OC)c3)cc(C(=O)NCC(=O)Nc3ccc(C(C)=O)cc3)c2c1,66.5%
3,COc1ccc2c(c1OC)C(=O)N1c3ccccc3C(=O)N(Cc3cccc(Cl)c3Cl)C21 (stereo not drawn),73.7% and 71.7% and -5.58%
